# Experimental data reported in PubChem BioAssay AID651812 (National Center for Advancing Translational Sciences (NCATS), 2012).
# Screen size: about 2,100 compounds; about 650 (31%) were called active. Another 16% or so got no clear call; they are omitted. The call rests on the fitted dose curve; in most records, active means well fitted inhibition curve with a large enough effect; inconclusive means small, poorly fitted or top-dose-only effect; inactive means flat fitted curve, though single readings scatter. The list shows a part of the results.
# Experiment: qHTS for inhibitors of Vif-A3G interactions: Cherry picks; further: nearly all actives have a fitted effect of over 80% in size; on activity, negative = fluorescence increase: % of control where 0% means no effect
# Details: HeLa A3G-eYFP + Vif (tagged APOBEC3G with the HIV-1 protein that degrades it), 24 h; Potency: eYFP fluorescence increase; series mostly up to 36.9 µM; activity, negative = fluorescence increase: at the top concentration
# Procedure, shortened: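 HeLa cells stably expressing A3G-eYFP and Vif, cultured overnight then exposed to compounds at several concentrations for 24 hours at 37 C, 5% CO2; cellular yellow fluorescence (488 nm ex, 500-530 nm em) imaged on Acumen, MG132 positive control.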
# Potency means the concentration at half of the fitted maximal effect.
Structure (SMILES),Potency,"activity, negative = fluorescence increase"
O=C1CN=C(c2cccc(Br)c2)c2cc(Br)ccc2N1,–,-0.913% (inactive)
C/C(=C\c1ccc(N(C)C)cc1)[N+](=O)[O-],–,0.666% (inactive)
CN(C)c1ccc(C(=O)c2ccc(N(C)C)cc2)cc1,–,-0.231% (inactive)
O=c1c2ccccc2nc(/C=C/c2ccc([N+](=O)[O-])o2)n1-c1ccc(O)cc1,15.8 µM (active),–
CN1C(=O)/C(=C/c2ccc(N3CCCCCC3)o2)C(=O)NC1=S,15.8 µM (active),–
CCN1C(=O)/C(=C/c2ccc(N(CC)CC)cc2OC)C(=O)NC1=S,–,-8.27% [at 46.1 µM] (inactive)
CN1C(=O)/C(=C\c2ccc(N3CCCCC3)o2)C(=O)NC1=S,17.7 µM (active),–
CC(C)c1ccc(N2C(=O)NC(=O)/C(=C/C=C/c3ccco3)C2=O)cc1,17.7 µM (active),–
COc1ccc(-n2cnc3cc(C(=O)N4CCC5(CC4)OCCO5)ccc32)cc1,–,3.42% (inactive)
Nc1ccc2c3c(cccc13)-c1ccccc1-2,4.11 µM (active),–
CCC(C)N1C(=O)/C(=C\c2ccc(N3CCCCCC3)cc2)C(=O)NC1=S (stereo unspecified),–,-23.4% [at 46.1 µM] (inactive)
CCN(CC)c1ccc(C=C2C(=O)N(C)C(=S)N(C)C2=O)o1,14 µM (active),–
NC(=Nc1ccccc1)NN=Cc1c[nH]c2ccccc12,–,-1.44% (inactive)
CN1CCN(c2ccc(/C=C3\C(=O)NC(=S)N(c4cccc(Br)c4)C3=O)o2)CC1,18.4 µM (active),–
Cc1ccc(CNC(=O)c2ccccc2NC(=O)c2nsc3ccccc23)cc1,20.6 µM (active),–
Cc1cccc(-n2c(/C=C/c3c(C)[nH]c4ccccc34)nc3ccccc3c2=O)c1,16.4 µM (active),–
COc1ccc(-c2ccc(OC)c(OC)c2OC)cc1,–,-11.7% (inactive)
CC(=O)O[C@@]12CO[C@@H]1C[C@H](OC1OCC(O)C(O)C1O)[C@@]1(C)C(=O)[C@H](O)C3=C(C)[C@@H](OC(=O)[C@H](O)[C@@H](NC(=O)c4ccccc4)c4ccccc4)C[C@@](O)([C@@H](OC(=O)c4ccccc4)C12)C3(C)C (stereo partly specified),–,-10.3% (inactive)

Structure (SMILES),Potency,"activity, negative = fluorescence increase"
Cc1cc(N(CCCl)CCCl)ccc1C=Cc1ccncn1,23.1 µM (active),–
CCN(CC)c1ccc(N=Cc2c(O)n(CCC3=CCCCC3)c(=O)[nH]c2=O)cc1,3.66 µM (active),–
CCCCn1c(O)c(C(=O)/C=C/c2c[nH]c3ccccc23)c(=O)[nH]c1=O,15.8 µM (active),–
COc1cc2c(cc1O)[C@@H]1Cc3ccc(OC)c(O)c3CN1CC2,–,-7.77% (inactive)
CN1C(=O)C(=Cc2ccc(N3CCOCC3)o2)C(=O)N(C)C1=O,23.1 µM (active),–
O=C1NC(=S)SC1=Cc1ccc(N(CCCl)CCCl)cc1,15.8 µM (active),–
CC(C)CCCn1c(O)c(/C=C2/C=CC=N2)c(=O)[nH]c1=O,23.1 µM (active),–
O=c1nc(/C=C/c2ccc(Cl)cc2Cl)cc(C(F)(F)F)[nH]1,–,-0.355% (inactive)
CCN(CC)c1ccc(/C=C2\C(=O)NC(=S)N(c3ccc(OC)cc3OC)C2=O)o1,16.4 µM (active),–
O=Cc1c(C(=O)O)n(Cc2ccc(Cl)cc2)c2ccccc12,20.6 µM (active),–
CN1C(=O)C(=Cc2ccc(N3CCOCC3)o2)C(=O)N(C)C1=S,20.6 µM (active),–
Cc1c2ccncc2c(C)c2c1[nH]c1ccccc12,14.6 µM (active),–
CN1C(=O)C(=Cc2ccc(N3CCCCC3)o2)C(=O)N(C)C1=S,7.31 µM (active),–
Cc1cccc(N2C(=O)NC(=O)/C(=C\C=C\c3ccco3)C2=O)c1,–,-12.9% (inactive)
COc1ccc(-n2c(/C=C/c3ccc(O)c(OC)c3)nc3ccccc3c2=O)cc1,23.1 µM (active),–
Cc1cccc(-n2c(O)c(/C=C/C=Nc3ccccc3)c(=O)[nH]c2=O)c1,5.17 µM (active),–
Cc1cc(C)cc(N2C(=O)NC(=O)/C(=C\C=C\c3ccco3)C2=O)c1,–,-22.3% (inactive)
CC(=O)OC1C2(CC3N4C(=O)C5(CO)SSC4(CC31O)C(=O)N5C)OC(C)C(C)(C)C2=O (stereo unspecified),–,-3.88% (inactive)
